# Compounds with a hit are over-represented: about 6.2% of the library has one in this group of screens.
# HT1080 IDH1KD tx: qHTS for induction of synthetic lethality in tumor cells producing 2HG: qHTS for the HT-1080-IDH1KD cell line; hit rate 2% among 360,000; Potency, µM (doses to about 46.1 µM), for inactives: at the highest dose activity, negative = toxicity, actives largely listed as cytotoxic; HT-1080 IDH1 knockdown viability, ATP luminescence, 48 h;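 also: 0% = DMSO wells and -100% = cell-free medium wells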
#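 After a 2 h attachment period, IDH1KD HT-1080 cells took pin-transferred compound for 48 h at 37 °C; ATP-based luminescence after 10 min room-temperature reagent incubation reported viability.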
# HT1080-NT tox: qHTS for induction of synthetic lethality in tumor cells producing 2HG: qHTS for the HT-1080-NT fibrosarcoma cell line. Potency, µM (doses to about 46.1 µM), for inactives: at the highest dose activity, negative = less viability, hits mostly cytotoxic. HT-1080-NT fibrosarcoma viability, CellTiter-Glo ATP luminescence, 48 h. hit rate 1.6% among 360,000. AID 686970, 2013;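 also: NT is the 2HG producing partner of a matched IDH1 knockdown line; 0% = DMSO-treated cells and -100% = media-only wells without cells; nearly all actives have a fitted effect of over 55% in size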
#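 HT-1080-NT fibrosarcoma cells (2HG-overproducing), 750 cells/well in RPMI with 5% FBS, dosed after 2 h and incubated 48 h at 37C. CellTiter-Glo luminescence normalized to DMSO and no-cell wells; concentration-response curves fitted and classed.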
# ATXN2 expr inh: Primary qHTS for Inhibitors of ATXN expression; HEK-293 ATXN2-luciferase reporter, luminescence, 24 h; Potency, µM (highest dose often 57 µM), for inactives: at the top dose activity change, negative = inhibition, hits mostly inhibitors; hit rate 0.72% among 360,000; AID 1745845, 2022; also: % is scaled to controls: 0 for no effect and ±100 for the full control effect; nearly all actives have a fitted effect of over 55% in size
#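 qHTS (up to 57 uM final) was run with 24 h compound exposure of reporter cells at 37 °C. Each well was multiplexed: SteadyGlo luminescence measured ATXN2-luciferase expression after a fluorogenic Gly-Phe-AFC viability readout (25 uM final).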
# KB-3-1 tox: qHTS assay for MDR1-selective chemotherapeutics: Primary screen using the parental adenocarcinoma cell KB-3-1; KB-3-1 viability, CellTiter-Glo ATP luminescence, 72 h; Potency, µM (top dose mostly 46.1 µM), most hits filed as cytotoxic; hit rate 1.4% among 400,000; AID 1347075, 2019; also: % is scaled to controls: 0 for no effect and ±100 for the full control effect; nearly all actives have a fitted effect of over 60% in size
#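 72 h, 37 °C compound treatment of KB-3-1 parental cells; CellTiter-Glo added, 10 min, luminescence read. Data corrected against DMSO-only plates and normalized before curve fitting.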
# ATXN viability: Viability Counterscreen for Primary qHTS for Inhibitors of ATXN expression; AID 651635, 2014; hit rate 0.49% among 400,000; Potency, µM (series often up to 56.7 µM), actives largely listed as cytotoxic; S2 cells (HEK-293 line with an ATXN2-luciferase reporter) viability, CellTiter-Fluor protease fluorescence, 24 h; also: nearly all actives have a fitted effect of over 40% in size
# KB-V1 MDR tox: qHTS assay for MDR1-selective chemotherapeutics: Primary screen using the drug-selected MDR subline cells KB-V1 | KB-V1 MDR cells viability, CellTiter-Glo, 72 h | Potency, µM (top dose mostly 46.1 µM), usual class: cytotoxic | hit rate 3.4% among 400,000 | AID 1347076, 2019; also: % is scaled to controls: 0 for no effect and ±100 for the full control effect; nearly all actives have a fitted effect of over 60% in size
#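 Luminescent ATP read-out (CellTiter-Glo, 10 min) measures survival of drug-selected KB-V1 MDR cells after 72 h, 37 degrees C compound exposure. Medium: phenol-red-free DMEM, 10% FBS. Values from fitted concentration-response curves.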
# * = called active by the depositor; i = inactive; u = inconclusive; x = no result given; [ ] = dose if it differs, or a comment. Calls follow the shape of the dose curve; as a rule, active = well fitted curve in the direction sought with a large enough effect; inconclusive = small, poorly fitted or top-dose-only effect, or another doubt; inactive = no such curve, though single readings can be large; an effect the other way counts as inactive or inconclusive. Potency is read from the fitted curve at half-maximal effect.
SMILES,HT1080 IDH1KD tx,HT1080-NT tox,ATXN2 expr inh,KB-3-1 tox,ATXN viability,KB-V1 MDR tox
COc1ccccc1OCCNC(=O)/C=C/c1ccc([N+](=O)[O-])cc1,-1.4%,6.7%,-5.1%,i,i,14.6µM*
Cc1c(Nc2ncnc3c2cnn3-c2ccccc2)c(=O)n(-c2ccccc2)n1C,-9.5%,-3.2%,4.3%,i,i,u
C=CCn1c(SCc2ccc(C#N)cc2)nnc1-c1ccccc1,4.8%,-9.8%,-1.9%,i,i,9.2µM*
COCCNC(=S)N1CCN(c2cccc(C)c2C)CC1,-23.1%,-11.9%,-28.2%,i,i,20.6µM*
CC(=O)NC1=NN(C(C)=O)C(C)(c2ccccc2)S1 (stereo not given),7.08µM*,2µM*,-17.6%,8.2µM*,i,7.31µM*
Cc1noc(C)c1C(=O)Nc1sc2c(c1C(N)=O)CCCCC2,-3.6%,-18.5%,0.3%,i,i,20.6µM*
O=C(Nc1cccc(C(=O)Nc2ccc(Cl)cn2)c1)c1ccccc1,2.5%,-1.9%,-4.3%,i,i,i
COc1cc(S(=O)(=O)NCCc2c(C)[nH]c3ccccc23)c(C)cc1C,x,x,u,i,i,u
O=C(CSCc1ccccc1Cl)N1CCN(c2ccccn2)CC1,-2.3%,-5.3%,47.8%,i,i,u
Cc1ccn2c(=O)c(C(=O)NCCCN3CCCC3=O)c(O)nc2c1,8.3%,9.0%,10.1%,i,i,i
CCN1c2ccccc2NC2N=C(OC)C(c3ccccc3)C21 (stereo not given),8.91µM*,11.2µM*,u,i,i,u
Cc1ccc(-c2nc(CS(=O)CC(=O)NCCc3ccc(Cl)cc3)c(C)o2)cc1 (stereo not given),x,x,x,i,x,i
Cc1ccc(C(=O)Nc2onc3c2CCCC3)cc1,x,x,7.94µM*,i,u,i
CNCCC=C1c2ccccc2CCc2ccccc21,u,23.1µM*,-3.6%,i,i,20.6µM*
COc1ccccc1Nc1nnc(SCC(=O)NC2CC2)s1,-0.6%,-5.3%,x,i,i,i
CCOC(=O)C1=C(C)NC2=C(C(=O)CCC2)C1c1cn(Cc2ccc(Cl)cc2Cl)nc1-c1ccccc1 (stereo not given),u,u,-16.5%,16.4µM*,i,u
COc1cc(OC)cc(C(=O)N2CC(=O)Nc3ccccc32)c1,u,u,-3.0%,u,u,2.31µM*
CC1CNCCN1S(=O)(=O)c1cccc2cnccc12 (stereo not given),u,u,-12.1%,i,i,u
CC(C)CN1C(=O)c2ccc(NC(=O)c3ccco3)cc2C1=O,-5.1%,-0.7%,x,i,i,i
Cc1cccc(NC(=S)/N=C(\N)Nc2nc(C)c3cc(C)ccc3n2)c1,-2.2%,-2.2%,-21.7%,i,u,23.1µM*
Cc1onc(-c2ccccc2)c1C(=O)Nc1sc2c(c1C#N)CCC(C)C2 (stereo not given),0.2%[9.24 µM],12.6µM*,-22.3%,u,i,u
CCOCCCn1c(SCC(=O)N2CCOCC2)nc2ccccc2c1=O,2.4%,4.7%,18.9%,i,i,u
CN(C)c1cccc(-c2nc(N3CCC(C(N)=O)CC3)ncc2F)c1,x,x,x,i,x,i
COc1cc2c(NC3CCN(C)CC3)nc(N3CCCCC3)nc2cc1OCCOCCN1CCCC1,x,x,x,u,x,i
CC[N+](C)(C)CCN(Cc1ccc(Cl)cc1)c1ccccn1,-4.5%,-14.7%,0.4%,i,i,i
SMILES,HT1080 IDH1KD tx,HT1080-NT tox,ATXN2 expr inh,KB-3-1 tox,ATXN viability,KB-V1 MDR tox
COc1cccc(NC(=O)CSC2=Nc3ccccc3C3=NC(CC(=O)NCc4ccc5c(c4)OCO5)C(=O)N23)c1 (stereo not given),x,x,-0.9%,i,i,i
Cc1ncc(S(=O)(=O)c2ccccc2)c(-c2ccccc2Cl)n1,-8.6%,-8.1%,-4.1%,i,i,i
O=C(NNc1nc2ccc(Cl)cc2s1)c1cc(-c2cccs2)nc2ccccc12,u,u,31.6µM*,u,u,u
COc1cccc2cc(C(=O)N(Cc3cccs3)Cc3cccs3)c(=O)oc12,x,x,x,i,x,i
CCOC(=O)C1CCN(c2cc3c(cc2NC(=O)c2ccc(Cl)cc2)n(C)c(=O)n3C)CC1,x,x,3.0%,i,i,i
COc1ccc(NC(=O)C2(C)Cc3c(-c4cccc(C(N)=O)c4)ccnc3O2)cc1 (stereo not given),u,u,8.1%,7.31µM*,u,u
CC1CCN(c2ccc3c(c2)S(=O)(=O)c2cccc(C(=O)NC[C@@H]4CCCO4)c2C3=O)CC1,-9.4%,-16.0%,8.6%,i,i,i
COc1cc(CNc2ccc(N3CCCC3)cc2)cc(Cl)c1OC,u,16.4µM*,u,11.6µM*,i,u
Fc1ccc2[nH]c3c(N4CCN(c5ccccc5)CC4)ncnc3c2c1,20.6µM*,u,u,i,u,16.4µM*
O=S(=O)(Nc1ccc(NS(=O)(=O)c2ccccc2)c(Cl)c1)c1ccccc1,-4.6%,-2.7%,-15.2%,i,i,i
O=C(Nc1ccccc1)N1CCn2c1nc1ccccc12,-12.7%,-12.6%,17.7%,i,i,i
Nc1ncnc2c1cnn2-c1ccccc1,5.3%,-2.2%,29.5%,i,i,u
COC(=O)CSc1nnc(NC(=O)/C=C\c2ccc3c(c2)OCO3)s1,11.8%,5.4%,-23.2%,i,i,i
NCCCN(Cc1ccc(Cl)c(Cl)c1)c1ccccn1,11.2µM*,12.6µM*,x,x,x,x
O=c1cc(O)c2c(=O)n(-c3ccccc3)c3c(c2o1)CCCCC3,0.5%,-1.8%,-3.2%,i,i,16.4µM*
O=C(COc1ccc(Br)cc1Cl)Nc1ncn[nH]1,x,x,-6.5%,i,i,i
COC(=O)c1c(NS(=O)(=O)c2ccc3ccccc3c2)sc2c1CCCC2,u,-18.6%,-18.3%,i,i,16.4µM*
